{"source": "paper PMC4336329", "about": "(PLoS ONE, 2015)", "note": "Out of some 310,000 compounds screened, about 14,000 (4.5%) showed an effect of 50% or more. The effect is printed as a negative number. Only a selection was taken, and strong results are over-represented in it overall.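 Note: peak tail current of the secondary pulse compared with the same well before compound.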"}
{"target": "human ether-à-go-go-related gene (hERG) potassium channel (human, UniProt Q12809)", "sequence (Q12809 whole entry, looked up)": "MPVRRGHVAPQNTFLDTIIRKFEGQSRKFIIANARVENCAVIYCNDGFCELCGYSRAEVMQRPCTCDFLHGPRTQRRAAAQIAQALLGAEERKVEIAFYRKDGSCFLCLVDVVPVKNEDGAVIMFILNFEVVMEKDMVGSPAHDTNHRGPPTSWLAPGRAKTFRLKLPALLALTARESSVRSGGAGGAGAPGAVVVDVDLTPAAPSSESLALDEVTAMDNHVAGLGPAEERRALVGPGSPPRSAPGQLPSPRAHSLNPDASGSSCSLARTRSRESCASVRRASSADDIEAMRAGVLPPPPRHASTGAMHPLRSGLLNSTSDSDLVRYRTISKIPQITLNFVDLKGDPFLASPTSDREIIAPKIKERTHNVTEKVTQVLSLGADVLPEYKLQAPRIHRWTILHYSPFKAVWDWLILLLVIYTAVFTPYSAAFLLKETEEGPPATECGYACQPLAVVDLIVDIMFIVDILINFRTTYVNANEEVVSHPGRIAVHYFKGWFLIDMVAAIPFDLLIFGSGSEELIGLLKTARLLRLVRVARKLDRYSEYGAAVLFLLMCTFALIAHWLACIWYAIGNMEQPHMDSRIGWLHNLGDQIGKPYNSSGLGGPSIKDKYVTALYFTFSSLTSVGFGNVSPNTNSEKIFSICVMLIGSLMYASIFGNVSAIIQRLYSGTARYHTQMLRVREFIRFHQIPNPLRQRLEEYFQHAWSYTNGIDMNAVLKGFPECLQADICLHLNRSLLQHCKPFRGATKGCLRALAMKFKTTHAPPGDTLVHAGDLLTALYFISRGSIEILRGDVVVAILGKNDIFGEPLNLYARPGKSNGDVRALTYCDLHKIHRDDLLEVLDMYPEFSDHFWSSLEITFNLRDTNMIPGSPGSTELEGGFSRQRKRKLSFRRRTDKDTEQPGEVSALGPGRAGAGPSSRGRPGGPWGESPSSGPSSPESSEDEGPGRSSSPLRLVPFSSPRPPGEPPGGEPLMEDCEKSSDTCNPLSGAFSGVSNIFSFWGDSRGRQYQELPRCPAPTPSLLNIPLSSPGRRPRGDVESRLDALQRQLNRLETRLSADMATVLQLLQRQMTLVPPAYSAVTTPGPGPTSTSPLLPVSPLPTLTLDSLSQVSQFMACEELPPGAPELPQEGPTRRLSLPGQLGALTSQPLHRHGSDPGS", "assay": "primary screen, population patch clamp on CHO cells stably expressing hERG; higher = less effect of the substance", "units": {"hERG current change (%, negative = inhibition) at 10uM": "%"}}
{"molecule": "c1ccc(Nc2nc(NCCN3CCOCC3)nc(Nc3ccccc3)n2)cc1", "hERG current change (%, negative = inhibition) at 10uM": -15.2}
{"molecule": "CC(OC(=O)c1ccc(Cl)c([N+](=O)[O-])c1)C(=O)N1CCN(Cc2ccccc2)CC1", "note": "(centres unmarked)", "hERG current change (%, negative = inhibition) at 10uM": -71.1}
{"molecule": "CCCSc1nnc2n(-c3ccccc3OC)c(=O)c3c4c(sc3n12)CCC4", "hERG current change (%, negative = inhibition) at 10uM": -56.8}
{"molecule": "CCCCn1nc(NC(=O)CC)c2cc3cc(OC)ccc3nc21", "hERG current change (%, negative = inhibition) at 10uM": -11.2}
{"molecule": "CC1(C)CC(NC(=O)c2cccc(S(=O)(=O)N(Cc3ccccc3)c3ccccc3)c2)CC(C)(C)N1", "hERG current change (%, negative = inhibition) at 10uM": -45.3}
{"molecule": "CCN1C(=O)N[C@@H](c2cccs2)C(C(=O)OC)=C1C", "hERG current change (%, negative = inhibition) at 10uM": 10.2}
{"molecule": "O=C(O)c1cccc(N2C(=O)c3cc4cccc(Br)c4cc3C2=O)c1", "hERG current change (%, negative = inhibition) at 10uM": 18.4}
{"molecule": "CC(=O)c1cc2c(cc1NC(=O)c1cnc(C)cn1)OCO2", "hERG current change (%, negative = inhibition) at 10uM": 4.22}
{"molecule": "CC(C)c1nnc(NC(=O)c2cc3ccccc3o2)s1", "hERG current change (%, negative = inhibition) at 10uM": 11.1}
{"molecule": "CCOC(=O)C1CCN(S(=O)(=O)c2ccc(OCC(=O)OC)cc2)CC1", "hERG current change (%, negative = inhibition) at 10uM": -9.54}
{"molecule": "Cc1ccc(NC(=O)CCN2CCOCC2)cc1C", "hERG current change (%, negative = inhibition) at 10uM": 14.1}
{"molecule": "COC(=O)c1cnc(Oc2ccc(NC(=O)NC(=O)c3c(OC)cccc3OC)cc2)cc1C(F)(F)F", "hERG current change (%, negative = inhibition) at 10uM": -14.1}
{"molecule": "CCCc1ccc(-c2cc(C(=O)N/N=C/c3ccc([N+](=O)[O-])o3)c3ccccc3n2)cc1", "hERG current change (%, negative = inhibition) at 10uM": -1.61}
{"molecule": "COc1ccc(N2CCN(CCCNC(=O)CN3CCN(Cc4ccccc4C)C3=O)CC2)cc1", "hERG current change (%, negative = inhibition) at 10uM": -46.5}
{"molecule": "Cc1onc(-c2ccccc2)c1C(=O)N1CCN(S(=O)(=O)c2ccccc2Br)CC1", "hERG current change (%, negative = inhibition) at 10uM": -1.99}
{"molecule": "CSc1ccc(/C=N/N2CCN(Cc3ccccc3)CC2)cc1", "hERG current change (%, negative = inhibition) at 10uM": -5.46}
{"molecule": "CCCC(=O)OCCn1c(Br)nc2c1c(=O)[nH]c(=O)n2C", "hERG current change (%, negative = inhibition) at 10uM": 16.9}
{"molecule": "CCOC(=O)/C(C#N)=C/c1cccc(C)c1", "hERG current change (%, negative = inhibition) at 10uM": 12.6}
{"molecule": "CC1=C(C)CC(C(=O)N2CCN(C/C=C/c3ccccc3)CC2)C(C(=O)O)C1", "note": "(centres unmarked)", "hERG current change (%, negative = inhibition) at 10uM": 8.99}
{"molecule": "COc1ccc(C2=CC(=O)C[C@H](c3ccc(Cl)cc3)C2)cn1", "hERG current change (%, negative = inhibition) at 10uM": -12.4}
{"molecule": "Cc1cc(C)cc(CC2CC(=O)N(c3cc(C)on3)C2=O)c1", "note": "(centres unmarked)", "hERG current change (%, negative = inhibition) at 10uM": 0.808}
{"molecule": "COc1ccc(S(=O)(=O)N(Cc2ccccc2)c2ccccc2C(=O)N2CCOCC2)cc1", "hERG current change (%, negative = inhibition) at 10uM": -8.54}
{"molecule": "CCCCNC(=O)N1CCCN(c2ccc(C#N)cn2)CC1", "hERG current change (%, negative = inhibition) at 10uM": -49.8}
{"molecule": "CCN(CC)CCOC(=O)c1ccc(NC(=O)/C=C/c2cccs2)cc1.Cl", "hERG current change (%, negative = inhibition) at 10uM": -76.3}
{"molecule": "COc1ccc(N(CC(=O)N2CCN(C)CC2)S(=O)(=O)c2cc(C)ccc2OC)cc1Cl", "hERG current change (%, negative = inhibition) at 10uM": -60.3}
{"molecule": "CCCCCCn1c(SCCN2CCOCC2)nc2c1c(=O)[nH]c(=O)n2C", "hERG current change (%, negative = inhibition) at 10uM": -74.6}
